This is an account of results in PubChem BioAssay (NCATS).

Inconclusive results are not listed. A number with no mark means an inactive call. The source made the active and inactive calls. The call rests on the fitted dose curve; in most records, active means well fitted curve in the direction sought with a large enough effect; inconclusive means small, poorly fitted or top-dose-only effect, or another doubt; inactive means no such curve, though single readings can be large; an effect the other way counts as inactive or inconclusive.

Test [1] has as its target Rap guanine nucleotide exchange factor 3 (Homo sapiens) (UniProt O95398). Briefly: Confirmatory qHTS for agonist of cAMP-regulated guanine nucleotide exchange factor 3 (EPAC1) (AID 1645881;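 further: EPAC1 catalysed release of BODIPY-GDP from Rap1B seen as fluorescence loss; 100% = effect of cAMP agonist control; nearly all actives have a fitted effect of over 75% in size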). (In qHTS, concentration-response curves come from the screen itself.)
In test [2] the target is Rap guanine nucleotide exchange factor 4 (Homo sapiens) (UniProt Q8WZA2). Briefly: Confirmatory qHTS for agonist of cAMP-regulated guanine nucleotide exchange factor 4 (EPAC2) (AID 1645884).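 Further: nucleotide exchange releases bodipy-GDP from Rap1 and this lowers its fluorescence; on the % scale 0 is the no-effect control and ±100 the full control effect; nearly all actives have a fitted effect of over 65% in size.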
Test [3] has the same target. Briefly: Confirmatory qHTS for antagonist of cAMP-regulated guanine nucleotide exchange factor 4 (EPAC2) (AID 1645885). Further: nearly all actives have a fitted effect of over 25% in size. Further: potency means the concentration at half of the fitted maximal effect. On activity change, negative = inhibition: on the % scale 0 is the no-effect control and ±100 the full control effect.
Test [4] deals with Rap guanine nucleotide exchange factor 3 (Homo sapiens) (UniProt O95398). The test is described as follows: Counterscreen qHTS for antagonist of cAMP-regulated guanine nucleotide exchange factor 3 (EPAC1) (AID 1645888).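 Further: fluorescence loss as bound BODIPY-GDP is released from Rap1B; % of control where 0% means no effect.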 The gist of the method: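 Rap1B-BODIPY-GDP 250 nM + GDP 50 uM; cpds 7-pt, final 9.74 nM–152 uM (activator mode) or from 7.32 nM upwards (inhibitor mode); RT; FI 480/540 nm at 5 and 30 min, then ± cAMP, reread.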
Rap guanine nucleotide exchange factor 3 (Homo sapiens), sequence (O95398 whole entry, looked up): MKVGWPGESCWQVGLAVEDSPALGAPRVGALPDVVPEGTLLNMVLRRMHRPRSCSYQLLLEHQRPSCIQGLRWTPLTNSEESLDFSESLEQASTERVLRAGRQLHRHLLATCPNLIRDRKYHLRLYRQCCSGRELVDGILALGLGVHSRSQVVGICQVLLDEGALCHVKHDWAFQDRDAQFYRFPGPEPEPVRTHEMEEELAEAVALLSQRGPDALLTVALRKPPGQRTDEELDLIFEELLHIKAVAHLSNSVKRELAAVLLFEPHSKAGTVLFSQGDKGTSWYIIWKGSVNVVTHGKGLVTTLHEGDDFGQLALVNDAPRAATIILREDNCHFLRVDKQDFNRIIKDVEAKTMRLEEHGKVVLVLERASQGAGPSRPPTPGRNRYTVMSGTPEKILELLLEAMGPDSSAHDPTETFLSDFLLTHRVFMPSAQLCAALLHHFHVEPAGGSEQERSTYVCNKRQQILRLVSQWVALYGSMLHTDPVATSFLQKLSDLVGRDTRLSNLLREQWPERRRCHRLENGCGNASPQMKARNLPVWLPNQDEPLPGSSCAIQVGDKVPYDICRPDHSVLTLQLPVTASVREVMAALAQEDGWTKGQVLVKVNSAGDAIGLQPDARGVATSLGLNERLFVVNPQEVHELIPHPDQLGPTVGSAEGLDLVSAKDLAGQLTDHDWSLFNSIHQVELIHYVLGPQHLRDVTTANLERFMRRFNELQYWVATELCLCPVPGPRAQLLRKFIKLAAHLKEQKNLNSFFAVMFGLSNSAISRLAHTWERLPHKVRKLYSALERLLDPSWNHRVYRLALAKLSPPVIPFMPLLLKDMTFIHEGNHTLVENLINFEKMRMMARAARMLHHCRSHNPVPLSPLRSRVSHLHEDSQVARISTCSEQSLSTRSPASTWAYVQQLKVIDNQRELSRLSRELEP

Rap guanine nucleotide exchange factor 4 (Homo sapiens), sequence (Q8WZA2 whole entry, looked up): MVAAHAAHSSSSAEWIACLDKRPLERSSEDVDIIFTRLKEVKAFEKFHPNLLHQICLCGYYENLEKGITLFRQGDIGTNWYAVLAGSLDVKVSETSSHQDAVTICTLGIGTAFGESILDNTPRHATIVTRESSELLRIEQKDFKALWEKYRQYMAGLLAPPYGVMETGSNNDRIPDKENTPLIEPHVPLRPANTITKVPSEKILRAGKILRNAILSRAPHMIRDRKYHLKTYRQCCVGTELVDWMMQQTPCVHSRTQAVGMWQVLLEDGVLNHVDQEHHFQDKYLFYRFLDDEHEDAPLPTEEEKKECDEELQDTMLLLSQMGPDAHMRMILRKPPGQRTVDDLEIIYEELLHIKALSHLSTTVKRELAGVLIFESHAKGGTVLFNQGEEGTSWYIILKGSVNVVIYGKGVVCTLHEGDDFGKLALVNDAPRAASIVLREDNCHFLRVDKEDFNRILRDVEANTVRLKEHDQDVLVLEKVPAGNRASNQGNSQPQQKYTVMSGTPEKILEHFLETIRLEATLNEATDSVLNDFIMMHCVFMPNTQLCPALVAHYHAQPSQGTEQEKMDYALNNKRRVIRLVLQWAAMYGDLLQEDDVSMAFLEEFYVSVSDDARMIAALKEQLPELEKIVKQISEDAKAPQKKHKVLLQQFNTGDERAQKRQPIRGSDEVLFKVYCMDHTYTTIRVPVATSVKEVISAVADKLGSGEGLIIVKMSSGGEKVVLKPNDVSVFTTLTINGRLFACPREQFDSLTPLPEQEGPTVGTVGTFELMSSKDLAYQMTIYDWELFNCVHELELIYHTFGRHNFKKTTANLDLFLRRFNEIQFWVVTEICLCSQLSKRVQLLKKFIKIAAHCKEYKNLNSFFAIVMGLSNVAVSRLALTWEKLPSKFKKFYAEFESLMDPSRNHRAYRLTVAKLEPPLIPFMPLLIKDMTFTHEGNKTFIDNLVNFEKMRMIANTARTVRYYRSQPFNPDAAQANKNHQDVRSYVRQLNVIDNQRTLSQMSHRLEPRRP

Regarding `CCCCn1c(COc2cccc(OC)c2)nc2ccccc21`, the Potency result in test [1], in test [2] and in test [4] was “inactive” each time. For the same molecule, the outcome in test [3] was “inactive [at 12.7 µM]”.
For `COc1ccc2oc(=O)c(-c3nnc(NCc4ccco4)s3)cc2c1`, the Potency result in test [1] and in test [3] was “inactive” in each case. For the same molecule, the activation in test [2] is 7.34% [at 17.1 µM, percent relative to cAMP agonist control]. The activity change, negative = inhibition in test [4] is 15.5% [at 30.8 µM].
For the molecule `Cc1cc(SCC(=O)N/N=C/c2ccc(O)c(O)c2)nc2ccccc12`, the Potency entry in test [1] and in test [3] was “inactive” each time. Also, the activation in test [2] was 5.52% [at 17.1 µM, percent relative to cAMP agonist control]. The activity change, negative = inhibition in test [4] was -2.02% [at 30.8 µM].
As for `CCOC(=O)c1ccc2ncc(C(=O)OCC)c(Nc3ccc(C)c(Br)c3)c2c1`, the Potency result in test [1], in test [2] and in test [4] was “inactive” throughout. In addition, the outcome in test [3] was “inactive [at 12.7 µM]”.
As to `O=C(O)c1ccc(/C=N/NC(=O)c2cc(-c3ccc4c5c(cccc35)CC4)n[nH]2)cc1`, the Potency result in test [1], in test [2], in test [3] and in test [4] was “inactive” throughout.
Turning to `Nc1ccc2ccc(O)cc2c1`, the Potency result in test [1] and in test [3] was “inactive” each time. Further, the activation in test [2] is 14.1% [at 17.1 µM, percent relative to cAMP agonist control]. Also, in test [4], the activity change, negative = inhibition was -3.65% [at 30.8 µM].
Regarding `CC1=NN(c2ccccc2)C(=O)C1C(=O)c1cc([N+](=O)[O-])cc([N+](=O)[O-])c1` (centres undefined), the Potency entry in test [1], in test [2], in test [3] and in test [4] was “inactive” in each case.
Regarding `COC(=O)[C@]12CCCCC=C1N(CCC1=CCCCC1)C(=O)[C@H](CC(=O)NCc1cccc(C(F)(F)F)c1)C2`, the Potency entry in test [1] and in test [3] was “inactive” each time. Further, the activation in test [2] is 0% [at 17.1 µM, percent relative to cAMP agonist control]. Further, the activity change, negative = inhibition in test [4] is -9.47% [at 30.8 µM].
In the case of `CCc1cc(C(=O)Nc2ccc(S(=O)(=O)NC3=NCCCCC3)cc2)sc1C`, the Potency result in test [1] and in test [3] was “inactive” each time. For the same molecule, the activation in test [2] is 5.65% [at 17.1 µM, percent relative to cAMP agonist control]. The activity change, negative = inhibition in test [4] was 4.61% [at 30.8 µM].
With `O=c1c([N+](=O)[O-])cn(Cc2ccccc2)c(=O)n1Cc1ccccc1`, the Potency entry in test [1] and in test [3] was “inactive” throughout. For the same molecule, the activation in test [2] is 6.36% [at 17.1 µM, percent relative to cAMP agonist control]. Moreover, the activity change, negative = inhibition in test [4] was -12.8% [at 30.8 µM].
`O=C(/C=C/c1ccco1)Nc1nc(-c2ccccn2)cs1`: the Potency result in test [1], in test [2], in test [3] and in test [4] was “inactive” each time.
For `Cc1cc(C)c(S(=O)(=O)/N=C2\C=C(Nc3ccc(C(=O)O)cc3)C(=O)c3ccccc32)c(C)c1`, the Potency result in test [1], in test [2], in test [3] and in test [4] was “inactive” each time.
With `CCn1c2c(c3cc(Cl)ccc31)CCCC2=O`, the Potency result in test [1], in test [2], in test [3] and in test [4] was “inactive” each time.
Regarding `COc1ccc(C(=O)NC2(C(F)(F)F)NC(=O)N(CCCc3ccccc3)C2=O)c(OC)c1OC` (centres undefined), the Potency result in test [1] and in test [3] was “inactive” each time. In addition, in test [2], the activation is 12.9% [at 17.1 µM, percent relative to cAMP agonist control]. For the same molecule, in test [4], the activity change, negative = inhibition was -10.8% [at 30.8 µM].
Consider `Cc1cccc(C)c1NC(=O)Cn1c(=O)n(Cc2ccc(C(=O)NCc3ccco3)cc2)c(=O)c2sccc21`, for which the Potency result in test [1], in test [2], in test [3] and in test [4] was “inactive” throughout.
With `COCOCCn1cc(CN2CCS(=O)(=O)N(Cc3ccc(-c4ccccc4)cc3)C(CC(C)C)C2=O)nn1` (centres undefined), the Potency result in test [1] is “inactive”. Moreover, the activation in test [2] was 4.12% [at 17.1 µM, percent relative to cAMP agonist control]. Besides, the Potency in test [3] is 3.01 µM (active). In test [4], the activity change, negative = inhibition is -6.67% [at 30.8 µM].
As for `CCC1=Nc2cc(C(=O)NCCCOC)ccc2Sc2ccc(Br)cc21`, the Potency entry in test [1], in test [2], in test [3] and in test [4] was “inactive” each time.
For the molecule `Cc1ccc(OCC(=O)Nc2ccc(C)c(S(=O)(=O)N3CCCCCC3)c2)c([N+](=O)[O-])n1`, the Potency entry in test [1], in test [2], in test [3] and in test [4] was “inactive” each time.
Regarding `Oc1c(Br)cc(Br)cc1CNc1cccc2cccnc12`, the Potency result in test [1], in test [2] and in test [4] was “inactive” each time. Further, the Potency in test [3] is 26.9 µM (active).
In the case of `CCCCCCn1nc(C(=O)OCC(=O)c2c(N)n(C)c(=O)n(C)c2=O)c2ccccc2c1=O`, the Potency entry in test [1], in test [2], in test [3] and in test [4] was “inactive” in each case.
With `Cc1ccc(C(=O)c2cn(Cc3cccc(F)c3)c3nc(C)ccc3c2=O)cc1`, the Potency result in test [1], in test [2], in test [3] and in test [4] was “inactive” each time.
As to `CCN(CCCNC(=O)c1cc2cc3ccc(OC)cc3nc2s1)c1cccc(C)c1`, the Potency result in test [1], in test [2], in test [3] and in test [4] was “inactive” each time.
Consider `CSc1ccccc1C(=O)N(C)C(c1ccccc1)c1ccccc1`, for which the Potency entry in test [1], in test [2] and in test [4] was “inactive” in each case. For the same molecule, the Potency in test [3] is 26.9 µM (active).
With `Cc1ccc(-n2nc3ccc(NC(=O)/C=C/c4ccco4)cc3n2)cc1C`, the Potency result in test [1], in test [2], in test [3] and in test [4] was “inactive” in each case.
Take `COC(=O)Cn1c(CN2CCc3ccccc3C2)nc2c1c(=O)n(C)c(=O)n2C`: the Potency result in test [1], in test [2], in test [3] and in test [4] was “inactive” each time.
`Clc1ccc(C(c2ccccc2)c2c[nH]c3ccccc23)s1` (centres undefined): the Potency entry in test [1], in test [2], in test [3] and in test [4] was “inactive” throughout.
